# Target: AgAbp1
# Test: SPOT peptide array binding signal intensity (averaged, normalized) (arbitrary units (background-subtracted, floor 0; scale differs between SH3 domains)); higher = stronger binding of the SH3 domain to the peptide
# Summary of the method: (§1)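 Cellulose membranes carried synthetic 15-mer peptides with cysteines swapped for serines. These were incubated overnight at 4°C with 10 μg/ml of GST-fused SH3 domains from four yeast species in TBS-based blocking buffer. Binding signal, detected with anti-GST antibody and quantified in Genespotter, is the normalized, background-subtracted spot intensity averaged over replicates, in arbitrary units specific to each domain.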
row,Binder,SPOT peptide array binding signal intensity
1,QHQQRQPKRPKRYSL,147

# Target: AgBbc1
# Test: as above
# Summary of the method: as §1
row,Binder,SPOT peptide array binding signal intensity
1,QHQQRQPKRPKRYSL,293

# Target: AgBem1-D1
# Test: as above
# Summary of the method: as §1
row,Binder,SPOT peptide array binding signal intensity
1,QHQQRQPKRPKRYSL,112

# Target: AgBzz1-D1
# Test: as above
# Summary of the method: as §1
row,Binder,SPOT peptide array binding signal intensity
1,QHQQRQPKRPKRYSL,55.5

# Target: AgBzz1-D2
# Test: as above
# Summary of the method: as §1
row,Binder,SPOT peptide array binding signal intensity
1,QHQQRQPKRPKRYSL,19

# Target: AgCyk3
# Test: as above
# Summary of the method: as §1
row,Binder,SPOT peptide array binding signal intensity
1,QHQQRQPKRPKRYSL,11

# Target: AgFus1
# Test: as above
# Summary of the method: as §1
row,Binder,SPOT peptide array binding signal intensity
1,QHQQRQPKRPKRYSL,98.5

# Target: AgHof1
# Test: as above
# Summary of the method: as §1
row,Binder,SPOT peptide array binding signal intensity
1,QHQQRQPKRPKRYSL,34.5

# Target: AgHse1
# Test: as above
# Summary of the method: as §1
row,Binder,SPOT peptide array binding signal intensity
1,QHQQRQPKRPKRYSL,353

# Target: AgLsb1
# Test: as above
# Summary of the method: as §1
row,Binder,SPOT peptide array binding signal intensity
1,QHQQRQPKRPKRYSL,15

# Target: AgLsb4
# Test: as above
# Summary of the method: as §1
row,Binder,SPOT peptide array binding signal intensity
1,QHQQRQPKRPKRYSL,151

# Target: AgMyo5
# Test: as above
# Summary of the method: as §1
row,Binder,SPOT peptide array binding signal intensity
1,QHQQRQPKRPKRYSL,1.5

# Target: AgNbp2
# Test: as above
# Summary of the method: as §1
row,Binder,SPOT peptide array binding signal intensity
1,QHQQRQPKRPKRYSL,654

# Target: AgRvs167
# Test: as above
# Summary of the method: as §1
row,Binder,SPOT peptide array binding signal intensity
1,QHQQRQPKRPKRYSL,6

# Target: AgSho1
# Test: as above
# Summary of the method: as §1
row,Binder,SPOT peptide array binding signal intensity
1,QHQQRQPKRPKRYSL,12

# Target: AgSla1-D1-D2
# Test: as above
# Summary of the method: as §1
row,Binder,SPOT peptide array binding signal intensity
1,QHQQRQPKRPKRYSL,288

# Target: AgSla1-D3
# Test: as above
# Summary of the method: as §1
row,Binder,SPOT peptide array binding signal intensity
1,QHQQRQPKRPKRYSL,3.5

# Target: CaAbp1-D1
# Test: as above
# Summary of the method: as §1
row,Binder,SPOT peptide array binding signal intensity
1,QHQQRQPKRPKRYSL,1050

# Target: CaAbp1-D2
# Test: as above
# Summary of the method: as §1
row,Binder,SPOT peptide array binding signal intensity
1,QHQQRQPKRPKRYSL,639

# Target: CaBbc1
# Test: as above
# Summary of the method: as §1
row,Binder,SPOT peptide array binding signal intensity
1,QHQQRQPKRPKRYSL,792

# Target: CaBem1-D1
# Test: as above
# Summary of the method: as §1
row,Binder,SPOT peptide array binding signal intensity
1,QHQQRQPKRPKRYSL,20

# Target: CaBzz1-D1
# Test: as above
# Summary of the method: as §1
row,Binder,SPOT peptide array binding signal intensity
1,QHQQRQPKRPKRYSL,59

# Target: CaBzz1-D2
# Test: as above
# Summary of the method: as §1
row,Binder,SPOT peptide array binding signal intensity
1,QHQQRQPKRPKRYSL,94

# Target: CaCyk3
# Test: as above
# Summary of the method: as §1
row,Binder,SPOT peptide array binding signal intensity
1,QHQQRQPKRPKRYSL,211

# Target: CaFus1
# Test: as above
# Summary of the method: as §1
row,Binder,SPOT peptide array binding signal intensity
1,QHQQRQPKRPKRYSL,126

# Target: CaHof1
# Test: as above
# Summary of the method: as §1
row,Binder,SPOT peptide array binding signal intensity
1,QHQQRQPKRPKRYSL,2

# Target: CaHse1
# Test: as above
# Summary of the method: as §1
row,Binder,SPOT peptide array binding signal intensity
1,QHQQRQPKRPKRYSL,175

# Target: CaLsb1
# Test: as above
# Summary of the method: as §1
row,Binder,SPOT peptide array binding signal intensity
1,QHQQRQPKRPKRYSL,2.5

# Target: CaLsb4
# Test: as above
# Summary of the method: as §1
row,Binder,SPOT peptide array binding signal intensity
1,QHQQRQPKRPKRYSL,1810

# Target: CaMyo5
# Test: as above
# Summary of the method: as §1
row,Binder,SPOT peptide array binding signal intensity
1,QHQQRQPKRPKRYSL,12

# Target: CaNbp2
# Test: as above
# Summary of the method: as §1
row,Binder,SPOT peptide array binding signal intensity
1,QHQQRQPKRPKRYSL,492

# Target: CaRvs167
# Test: as above
# Summary of the method: as §1
row,Binder,SPOT peptide array binding signal intensity
1,QHQQRQPKRPKRYSL,18.5

# Target: CaRvs167-3
# Test: as above
# Summary of the method: as §1
row,Binder,SPOT peptide array binding signal intensity
1,QHQQRQPKRPKRYSL,38.2

# Target: CaSho1
# Test: as above
# Summary of the method: as §1
row,Binder,SPOT peptide array binding signal intensity
1,QHQQRQPKRPKRYSL,56.5

# Target: CaSla1-D1-D2
# Test: as above
# Summary of the method: as §1
row,Binder,SPOT peptide array binding signal intensity
1,QHQQRQPKRPKRYSL,558

# Target: CaSla1-D3
# Test: as above
# Summary of the method: as §1
row,Binder,SPOT peptide array binding signal intensity
1,QHQQRQPKRPKRYSL,26.2

# Target: ScAbp1
# Test: as above
# Summary of the method: as §1
row,Binder,SPOT peptide array binding signal intensity
1,QHQQRQPKRPKRYSL,43

# Target: ScBbc1
# Test: as above
# Summary of the method: as §1
row,Binder,SPOT peptide array binding signal intensity
1,QHQQRQPKRPKRYSL,251

# Target: ScBem1-D1
# Test: as above
# Summary of the method: as §1
row,Binder,SPOT peptide array binding signal intensity
1,QHQQRQPKRPKRYSL,14

# Target: ScBzz1-D1
# Test: as above
# Summary of the method: as §1
row,Binder,SPOT peptide array binding signal intensity
1,QHQQRQPKRPKRYSL,9

# Target: ScBzz1-D2
# Test: as above
# Summary of the method: as §1
row,Binder,SPOT peptide array binding signal intensity
1,QHQQRQPKRPKRYSL,12

# Target: ScCyk3
# Test: as above
# Summary of the method: as §1
row,Binder,SPOT peptide array binding signal intensity
1,QHQQRQPKRPKRYSL,216

# Target: ScFus1
# Test: as above
# Summary of the method: as §1
row,Binder,SPOT peptide array binding signal intensity
1,QHQQRQPKRPKRYSL,54.5

# Target: ScHof1
# Test: as above
# Summary of the method: as §1
row,Binder,SPOT peptide array binding signal intensity
1,QHQQRQPKRPKRYSL,≤ 0

# Target: ScHse1
# Test: as above
# Summary of the method: as §1
row,Binder,SPOT peptide array binding signal intensity
1,QHQQRQPKRPKRYSL,409

# Target: ScLsb1
# Test: as above
# Summary of the method: as §1
row,Binder,SPOT peptide array binding signal intensity
1,QHQQRQPKRPKRYSL,25.8

# Target: ScLsb2
# Test: as above
# Summary of the method: as §1
row,Binder,SPOT peptide array binding signal intensity
1,QHQQRQPKRPKRYSL,45

# Target: ScLsb3
# Test: as above
# Summary of the method: as §1
row,Binder,SPOT peptide array binding signal intensity
1,QHQQRQPKRPKRYSL,1410

# Target: ScLsb4
# Test: as above
# Summary of the method: as §1
row,Binder,SPOT peptide array binding signal intensity
1,QHQQRQPKRPKRYSL,140

# Target: ScMyo3
# Test: as above
# Summary of the method: as §1
row,Binder,SPOT peptide array binding signal intensity
1,QHQQRQPKRPKRYSL,4.25

# Target: ScMyo5
# Test: as above
# Summary of the method: as §1
row,Binder,SPOT peptide array binding signal intensity
1,QHQQRQPKRPKRYSL,7.75

# Target: ScNbp2
# Test: as above
# Summary of the method: as §1
row,Binder,SPOT peptide array binding signal intensity
1,QHQQRQPKRPKRYSL,620

# Target: ScPex13
# Test: as above
# Summary of the method: as §1
row,Binder,SPOT peptide array binding signal intensity
1,QHQQRQPKRPKRYSL,88.8

# Target: ScRvs167
# Test: as above
# Summary of the method: as §1
row,Binder,SPOT peptide array binding signal intensity
1,QHQQRQPKRPKRYSL,129

# Target: ScSho1
# Test: as above
# Summary of the method: as §1
row,Binder,SPOT peptide array binding signal intensity
1,QHQQRQPKRPKRYSL,196

# Target: ScSla1-D1-D2
# Test: as above
# Summary of the method: as §1
row,Binder,SPOT peptide array binding signal intensity
1,QHQQRQPKRPKRYSL,372

# Target: ScSla1-D3
# Test: as above
# Summary of the method: as §1
row,Binder,SPOT peptide array binding signal intensity
1,QHQQRQPKRPKRYSL,22.2

# Target: SpAbp1-D1
# Test: as above
# Summary of the method: as §1
row,Binder,SPOT peptide array binding signal intensity
1,QHQQRQPKRPKRYSL,426

# Target: SpBbc1
# Test: as above
# Summary of the method: as §1
row,Binder,SPOT peptide array binding signal intensity
1,QHQQRQPKRPKRYSL,31

# Target: SpBzz1-D1
# Test: as above
# Summary of the method: as §1
row,Binder,SPOT peptide array binding signal intensity
1,QHQQRQPKRPKRYSL,250

# Target: SpBzz1-D2
# Test: as above
# Summary of the method: as §1
row,Binder,SPOT peptide array binding signal intensity
1,QHQQRQPKRPKRYSL,1.5

# Target: SpCyk3
# Test: as above
# Summary of the method: as §1
row,Binder,SPOT peptide array binding signal intensity
1,QHQQRQPKRPKRYSL,10.5

# Target: SpHof1
# Test: as above
# Summary of the method: as §1
row,Binder,SPOT peptide array binding signal intensity
1,QHQQRQPKRPKRYSL,81

# Target: SpHof1-2
# Test: as above
# Summary of the method: as §1
row,Binder,SPOT peptide array binding signal intensity
1,QHQQRQPKRPKRYSL,18.8

# Target: SpHof1-3
# Test: as above
# Summary of the method: as §1
row,Binder,SPOT peptide array binding signal intensity
1,QHQQRQPKRPKRYSL,169

# Target: SpHse1
# Test: as above
# Summary of the method: as §1
row,Binder,SPOT peptide array binding signal intensity
1,QHQQRQPKRPKRYSL,75.2

# Target: SpLsb1
# Test: as above
# Summary of the method: as §1
row,Binder,SPOT peptide array binding signal intensity
1,QHQQRQPKRPKRYSL,73.8

# Target: SpLsb4
# Test: as above
# Summary of the method: as §1
row,Binder,SPOT peptide array binding signal intensity
1,QHQQRQPKRPKRYSL,2350

# Target: SpMyo1
# Test: as above
# Summary of the method: as §1
row,Binder,SPOT peptide array binding signal intensity
1,QHQQRQPKRPKRYSL,7.75

# Target: SpNbp2
# Test: as above
# Summary of the method: as §1
row,Binder,SPOT peptide array binding signal intensity
1,QHQQRQPKRPKRYSL,267

# Target: SpPex13
# Test: as above
# Summary of the method: as §1
row,Binder,SPOT peptide array binding signal intensity
1,QHQQRQPKRPKRYSL,12

# Target: SpRvs167
# Test: as above
# Summary of the method: as §1
row,Binder,SPOT peptide array binding signal intensity
1,QHQQRQPKRPKRYSL,26.8

# Target: SpSla1-D1-D2
# Test: as above
# Summary of the method: as §1
row,Binder,SPOT peptide array binding signal intensity
1,QHQQRQPKRPKRYSL,≤ 0

# Target: SpSla1-D3
# Test: as above
# Summary of the method: as §1
row,Binder,SPOT peptide array binding signal intensity
1,QHQQRQPKRPKRYSL,6
